Compound activity: PubChem BioAssay, National Center for Advancing Translational Sciences (NCATS)
This is a sample that favours compounds with a hit; in the whole collection about 2.3% have one here.
Giardia kill – Giardia lamblia killing; Giardia lamblia trophozoite viability; activity change, % at 7.66 µM, hits read low; 340,000 tested, 0.15% active; AID 540267; in the data active = activity change below about -80%; inconclusive = between about -30% and that limit;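 note: parasites exposed to compound for two days anaerobically before the ATP read; % is set by controls: 0 for no effect and ±100 for the full control effect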
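Giardia lamblia trophozoites (100 cells/well) were incubated with compounds for 48 h at 37 deg C under anaerobic conditions. Viability was read as ATP content by one-step luminescence after 15-30 min at room temperature.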
IDH1 R132H inh – inhibitors of human mutant IDH1 R132H | O75874 | IDH1-R132H enzyme, NADPH consumption, diaphorase/resazurin fluorescence | Potency, µM (titrated, usually from 76.6 µM), for the others: at the highest dose activity change, negative = inhibition, usual class: inhibitors | 390,000 tested, 0.093% active | AID 602179; note: potency is the fitted concentration of half-maximal effect; % is set by controls: 0 for no effect and ±100 for the full control effect; nearly all actives have a fitted effect of over 65% in size
Target sequence (O75874 whole entry R132H, stated change not applied): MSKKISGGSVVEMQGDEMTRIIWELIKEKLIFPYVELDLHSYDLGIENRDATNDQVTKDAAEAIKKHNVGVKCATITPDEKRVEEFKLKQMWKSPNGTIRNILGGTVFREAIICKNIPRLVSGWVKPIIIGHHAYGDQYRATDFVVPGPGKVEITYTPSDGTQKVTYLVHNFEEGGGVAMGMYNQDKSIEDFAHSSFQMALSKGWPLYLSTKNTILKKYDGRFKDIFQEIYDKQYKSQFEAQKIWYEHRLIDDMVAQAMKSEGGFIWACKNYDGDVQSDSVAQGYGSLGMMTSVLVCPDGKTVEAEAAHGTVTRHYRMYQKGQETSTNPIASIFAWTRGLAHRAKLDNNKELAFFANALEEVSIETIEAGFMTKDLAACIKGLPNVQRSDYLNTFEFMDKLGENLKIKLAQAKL
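IDH1-R132H (0.5 ug/mL dispensed) in pH 7.5 Tris buffer was preincubated 30 min with compound, then given a substrate mix of 0.016 mM NADPH and 2 mM alpha-KG for 80 min at room temperature; remaining NADPH was read by diaphorase/resazurin fluorescence.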
Nrf2 activator – activates Nrf2 signaling; AREc32 ARE-luciferase reporter (MCF7-derived line), luminescence, 24 h; Potency, µM (series often up to 46.1 µM), inactives show at the top dose activation, hits mostly activators; 410,000 tested, 0.31% active; AID 624171; note: potency is the fitted concentration of half-maximal effect; % of control where 0% means no effect; nearly all actives have a fitted effect of over 65% in size
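Steps: seed AREc32_Fluc cells (1000/well, 5% FBS OPTI-MEM); incubate overnight at 37 deg C; add 23 nL compound; incubate 24 hr; add Steady-Glo; hold 30 min RT; read luminescence.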
Apoferritin bind – binds horse apoferritin like a general anesthetic | apoferritin/1-aminoanthracene competitive binding, fluorescence | AID 485281 | 350,000 tested, 0.074% active | Potency, µM (top dose mostly 77.5 µM), inactives show at the highest dose activity change, negative = displacement, actives largely listed as inhibitors | P02791; note: potency is the fitted concentration of half-maximal effect; % is set by controls: 0 for no effect and ±100 for the full control effect; nearly all actives have a fitted effect of over 20% in size
Target sequence (P02791 2-175 limits assumed): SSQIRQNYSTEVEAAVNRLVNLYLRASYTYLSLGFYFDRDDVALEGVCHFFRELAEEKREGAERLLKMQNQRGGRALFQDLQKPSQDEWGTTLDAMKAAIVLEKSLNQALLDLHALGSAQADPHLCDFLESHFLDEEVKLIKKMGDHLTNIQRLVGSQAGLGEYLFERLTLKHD
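Horse-spleen apoferritin (10 uM) was mixed with 50% saturated 1-aminoanthracene in PBS, exposed to compounds for 10 min at room temperature, and read for fluorescence (ex 380 nm, em 535 nm). Competitive displacement was fitted with a four-parameter Hill equation.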
Nrf2 inh – blocks Nrf2 signaling. A549 ARE-Fluc reporter, luciferase luminescence, 18-24 h. Potency, µM (titrated, usually from 46 µM), for the others: at the highest dose activity change, negative = inhibition, actives largely listed as inhibitors. 360,000 tested, 2.1% active; note: potency is the fitted concentration of half-maximal effect; % is set by controls: 0 for no effect and ±100 for the full control effect; nearly all actives have a fitted effect of over 60% in size
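Reporter: ARE-Fluc in A549. Exposure: 18-24 h, 37 °C, 5% CO2, 5% FBS OPTI-MEM. Readouts: fluorescent cytotoxicity (CellTiter-Fluor), then luminescent Nrf2 signal after BugLite.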
A549 tox – kills or reduces viability of A549 cells in Nrf2 counter-screen; 390,000 tested, 0.16% active; AID 504648; A549 ARE-Fluc cells, CellTiter-Fluor viability, 18-24 h; Potency, µM (series often up to 46 µM), for inactives: at the highest dose activity change, negative = cytotoxicity, hits mostly inhibitors; note: potency is the fitted concentration of half-maximal effect; % is set by controls: 0 for no effect and ±100 for the full control effect
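A549 ARE-Fluc cells in 5% FBS OPTI-MEM, 5000 cells/well, rested 2 h then exposed to compounds in concentration-response for 18-24 h at 37 °C. Viability by CellTiter-Fluor fluorescence (Ex 405/Em 525) after 30 min; luciferase luminescence (BugLite, 15 min, RT) read afterwards.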
* marks the source's active call; other numbers are inactive results; ? = inconclusive; . = not tested or not shown; [ ] = another dose, or the depositor's remark. Unless noted, calls come from the whole dose curve; as a rule, active = well fitted curve in the direction sought with a large enough effect; inconclusive = small, poorly fitted or top-dose-only effect, or another doubt; inactive = no such curve, though single readings can be large; an effect the other way counts as inactive or inconclusive.

SMILES	Giardia kill	IDH1 R132H inh	Nrf2 activator	Apoferritin bind	Nrf2 inh	A549 tox
COc1ccc(NC(=O)CN(Cc2ccccc2)Cc2ccccc2)cc1S(N)(=O)=O	15	3%	-1%	-3%	0%	?
CCOc1ccccc1CNC(=O)c1nc(-c2ccc(Cl)cc2)n2c1CCCCC2	.	-2%	3%	54%	23µM*	-10%
CCN(CC)CCCNC(=O)CCCn1c(=O)[nH]c2ccc(Br)cc2c1=O	.	9%	0%	-5%	3%[9.27 µM]	1%
COCCNC(=O)CN1C(=O)COc2ccc(S(=O)(=O)N3CCCC3)cc21	.	17%	-1%	41%	14%	11%
C=Cc1ccc(Cn2c(C(=O)O)c(CNCc3ccc(F)cc3)c3ccc(C)cc32)cc1	.	-10%	-2%	-5%	-2%	?
CC1C(=O)Nc2ccc(S(=O)(=O)NCc3ccc(N(C)C)cc3)cc2NC1=O (configuration not stated)	.	-2%	2%	?	1%	-6%
COc1ccccc1Nc1cc2ccccc2c(=O)[nH]1	.	.	.	.	99%	?
Cc1ccc(Nc2nc(NCc3ccco3)nc3nccnc23)cc1C	23	.	.	.	14%	8%
CCN(CC)CCN(C(=O)c1ccco1)c1nc2cc(C)cc(C)c2s1	.	0%	1%	-1%	-20%	9%
Nc1cc(-c2ccccc2)c[nH]c1=O	.	.	.	.	7.3µM*	5.8µM*
Cc1cc(C)c(C)c(OCC(=O)N2CCCCCC2)c1	11	4%	0%	20µM*	6%	-6%
CS(=O)(=O)Nc1cccc(NC(=O)c2cccc3c(-c4cccnc4)coc23)c1	.	.	0%	.	.	.
COc1ccc(S(=O)(=O)Nc2ccc3c(c2)N(C(C)=O)CCC3)cc1	1	6%	0%	.	12µM*	-9%
COc1ccc(/C=C2/CSC/C(=C/c3ccc(OC)c(OC)c3)C2=O)cc1OC	-21	3%	22%	.	5.2µM*	?
CCSc1nnc(NC(=O)C2CCN(S(=O)(=O)c3c(C)c(C)cc(C)c3C)CC2)s1	.	.	.	-6%	.	.
COC(=O)c1cc(F)c(S(=O)(=O)N2CCN(S(=O)(=O)c3ccc4c(c3)OCCO4)CC2)cc1F	.	.	.	.	1%	-4%
COc1ccc2cc1Oc1ccc(cc1)C[C@H]1c3cc(c(OC)cc3CCN1C)Oc1c(OC)c(OC)cc3c1[C@H](C2)N(C)CC3	-26	-15%	6%	-14%	?	6.5µM*
Cc1sc2ncnc(SCc3ccco3)c2c1C	-6	3%	3.2µM*	-12%	-9%	9%
N#Cc1c(NC(=O)CSc2ncnc3sccc23)oc(-c2ccco2)c1-c1ccco1	13	1%	10µM*	?	-2%	-8%
CCN(CC)c1ccc(/C=C/c2cccc[n+]2C)c(OC)c1	9	6%	3%	-15%	5.8µM*	7.3µM*
CC(=O)N1c2ccc(S(=O)(=O)NCC3CCC(C(=O)Nc4ccc(F)cc4)CC3)cc2CC1C (configuration not stated)	.	9%	3%	-6%	.	-10%
CCOc1ccc(S(=O)(=O)Nc2ccccc2C(=O)Nc2ccccc2N2CCOCC2)cc1	17	2%	0%	-12%	3%	-5%[1.84 µM]
CCc1nc2cccnc2n1-c1ccc(CC(=O)Nc2cccc(C)c2C)cc1	.	-4%	4%	-1%	-14%	6%
COCCN1C(=O)CCC1(C)c1nnnn1-c1ccc2c(c1)OCCO2 (configuration not stated)	.	.	0%	.	.	.
COc1ccc(NC(=S)NC(NC(=O)/C=C/c2ccccc2)C(Cl)(Cl)Cl)cc1 (configuration not stated)	19	3%	5%	?	-13%	6%
SMILES	Giardia kill	IDH1 R132H inh	Nrf2 activator	Apoferritin bind	Nrf2 inh	A549 tox
CC(=O)c1cccc(NS(=O)(=O)c2ccc(N/C=C\C(=O)c3ccc(F)cc3)cc2)c1	-2	1%	5%	-7%	26µM*	?
O=C(OC(C(=O)Nc1ccc([N+](=O)[O-])cc1Br)c1ccccc1)c1ccccc1 (configuration not stated)	-13	-5%	0%	-21%	23µM*	0%
O=C1/C(=C/c2ccccc2)CSc2sccc21	2	2%	3%	14µM*	.	10%
O=C(COc1cccnc1[N+](=O)[O-])Nc1ncc(Cl)cc1Cl	-80*	-2%	-2%	.	7%	-1%
Cn1c(N)c(C(=O)COC(=O)c2nc(Cl)ccc2Cl)c(=O)n(C)c1=O	-17	13%	2.2µM*	-13%	6%	1%
COc1cc(C(=O)Nc2nc(C)c(Cc3ccc4c(c3)OCO4)s2)cc(OC)c1OC	8	-1%	4%	-1%	15µM*	0%
O=C(Nc1cccc(C(F)(F)F)c1)c1cc2nc(-c3ccc4c(c3)OCO4)cc(C(F)(F)F)n2n1	.	-4%	-1%	48%	3%	-4%
CCCn1nc(NC(=O)c2cccs2)c2cc3cc(OC)ccc3nc21	-11	4%	8%	5%	-1%	-14%
O=C(c1ccc(Cl)cc1Cl)C1(n2cncn2)Oc2ccccc2C1O (configuration not stated)	15	13%	3%	-12%	10µM*	1%
Cc1c(C#N)c(O)n(C)c(=O)c1N=Nc1ccc(S(N)(=O)=O)cc1	-11	0%	0%	-22%	21%	20%
COc1ccc(-c2ccc(C(C)=O)cc2)cc1C1C2C=CCCC2(C)C(=O)N1Cc1ccccc1 (configuration not stated)	4	.	.	-15%	16µM*	?
COC(=O)c1ccc(C(NC(=O)OCc2ccccc2)/C(I)=C/[C@@H](C)C(=O)NCC2CC2)cc1 (some centres not stated)	.	.	.	-1%	.	.
Clc1ccc(Nc2ncnc3ccc(Br)cc23)cc1	7	6%	4%	7%	13µM*	-10%
C#CCSc1nc(-c2ccccc2)cc(C(F)(F)F)c1C#N	26	0%	8.9µM*	4%	-16%	2%
COc1ccccc1-c1c(C)nn2c(N3CCN(Cc4ccccc4)CC3)cc(C)nc12	-16	-10%	2%	1%	23µM*	-6%
COc1ccc(-c2nc(-c3ccc4c(c3)OCO4)[nH]c2-c2ccc(OC)cc2)cc1	-5	-4%	1%	7%	26µM*	?
